p53 reactivator: qHTS assay for re-activators of p53 using a Luc reporter; hit rate 0.063% among 320,000; H1299 p53-A138V BP100-luciferase reporter, luminescence, 24 h; Potency, µM (series often up to 92.2 µM), without a hit: top-dose activity change, positive = activation, hits mostly activators; note: potency is the fitted concentration of half-maximal effect; % of control where 0% means no effect; nearly all actives have a fitted effect of over 45% in size
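p53-null H1299 cells stably carrying temperature-sensitive p53-A138V and a BP100-luciferase reporter were pinned with compounds (4-point, 1:5 series) and held 24 hrs at 37 deg C. Luminescence was read 10 min after detection reagent.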
gsp agonist: qHTS for Agonist of gsp, the Etiologic Mutation Responsible for Fibrous Dysplasia/McCune-Albright Syndrome: qHTS; gsp mutant cells, cAMP HTRF, 30 min; Potency, µM (highest dose often 76.9 µM), for the others: top-dose activation (cAMP increase), most hits filed as activators; hit rate 0.13% among 340,000; AID 624287, 2012; active = well fitted activation curve with a large enough effect; inconclusive = small, poorly fitted or top-dose-only effect, or another doubt; inactive = no such curve, though single readings can be large or run the other way; cell line not stated here;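 note: phosphodiesterase inhibitor Ro 20-1724 added with compounds to block cAMP breakdown; potency is the fitted concentration of half-maximal effect; nearly all actives have a fitted effect of over 60% in size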
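Cells in DMEM/10% FBS with G418 were pretreated with compounds in DMSO plus […] (300 uM stock) for 30 min at 37C. cAMP was measured by HTRF (cAMP-d2 plus anti-cAMP antibody-K) after 30 min at room temperature.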
gsp antagonist: qHTS for Antagonists of gsp, the Etiologic Mutation Responsible for Fibrous Dysplasia/McCune-Albright Syndrome: qHTS; gsp-mutant cells, cAMP HTRF, 30 min; AID 624288, 2012; hit rate 0.4% among 340,000; Potency, µM (doses to about 76.9 µM), without a hit: at the highest dose activity change, negative = inhibition, hits mostly inhibitors; calls by dose curve; cell line not stated here;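 note: intracellular cAMP measured with PDE inhibitor Ro 20-1724 present during compound exposure; potency is the fitted concentration of half-maximal effect; % is set by controls: 0 for no effect and ±100 for the full control effect; nearly all actives have a fitted effect of over 65% in size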
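G418-selected cells were plated in DMEM/10% FBS for 16-24 h at 37C, then treated with compounds plus the PDE inhibitor […] (300 uM solution added) for 30 min at 37C. Intracellular cAMP was measured by HTRF after 30 min lysis at room temperature.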
Tb PFK inh-1: qHTS Assay to Find Inhibitors of T. brucei phosphofructokinase | ATP-dependent 6-phosphofructokinase (Trypanosoma brucei brucei), O15648 | T. brucei PFK, ADP-Glo luminescence | Potency, µM (highest dose often 57.5 µM), for inactives: at the top dose activity, negative = inhibition, actives largely listed as inhibitors | hit rate 0.17% among 330,000 | AID 485367, 2010;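 note: potency is the fitted concentration of half-maximal effect; 0% = uninhibited 1x PFK enzyme wells and -100% = no-enzyme wells; nearly all actives have a fitted effect of over 60% in size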
Target sequence (O15648 whole entry, looked up): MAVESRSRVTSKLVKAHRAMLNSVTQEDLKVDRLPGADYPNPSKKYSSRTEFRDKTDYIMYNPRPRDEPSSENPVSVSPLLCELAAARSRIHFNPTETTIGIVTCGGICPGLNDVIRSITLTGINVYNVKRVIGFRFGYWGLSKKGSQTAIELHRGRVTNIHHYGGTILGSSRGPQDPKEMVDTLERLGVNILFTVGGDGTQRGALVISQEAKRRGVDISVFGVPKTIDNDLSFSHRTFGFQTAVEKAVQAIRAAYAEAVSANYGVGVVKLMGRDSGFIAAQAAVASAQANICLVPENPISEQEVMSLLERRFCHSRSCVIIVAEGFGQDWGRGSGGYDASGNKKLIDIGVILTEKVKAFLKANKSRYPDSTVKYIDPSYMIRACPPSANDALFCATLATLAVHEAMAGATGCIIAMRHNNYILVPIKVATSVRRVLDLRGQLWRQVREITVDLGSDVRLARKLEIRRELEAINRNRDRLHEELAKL
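Compounds were pin-transferred as a titration series up to 57 uM into substrate buffer (0.5 mM F6P, 0.1 mM ATP, pH 8.0), then 1.25 nM PFK was added and reactions ran 45 min before ADP-Glo detection.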
RXFP1 ag: qHTS Assay for Agonists of the Relaxin Receptor RXFP1. Relaxin receptor 1 (Homo sapiens), Q9HBX9. HEK293T-RXFP1 cAMP TR-FRET, 30 min; response scale: percent of porcine relaxin response, buffer zero. Potency, µM (titrated, usually from 57.5 µM), without a hit: at the highest dose activation, usual class: activators. hit rate 0.3% among 370,000; note: potency is the fitted concentration of half-maximal effect; % is set by controls: 0 for no effect and ±100 for the full control effect; nearly all actives have a fitted effect of over 60% in size
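HEK293T cells stably expressing RXFP1 were pretreated with the PDE4 inhibitor Ro 20174, exposed to compounds for 30 min at 37C, lysed, and cAMP was read by TR-FRET. Data normalized to buffer (basal) and 29 nM porcine relaxin (100%).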
RXFP1 antagonist: qHTS Assay for Antagonists of the Relaxin Receptor RXFP1; hit rate 0.59% among 350,000; activity change, negative = inhibition, % at 57.5 µM; HEK293-RXFP1, relaxin-stimulated cAMP HTRF, 30 min; active compounds read low;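 active = activity change of -60% or lower, but not beyond a set lower limit; inconclusive = change between -60% and -40%, or beyond the set limit; inactive = change above -40%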; note: % is set by controls: 0 for no effect and ±100 for the full control effect
Tb PFK KinaseGlo: Tb PFK orthogonal confirmatory assay using ATP depletion (Kinase-Glo Plus) as an alternative measure of Tb PFK activity: Hit Validation; shares compounds with Tb PFK inh-1; Tb PFK enzyme, ATP depletion, Kinase-Glo Plus luminescence; Potency, µM (doses to about 57.5 µM), for the others: at the top dose inhibition; hit rate 47% among 1,100; AID 504636, 2011; calls by dose curve; note: potency is the fitted concentration of half-maximal effect; nearly all actives have a fitted effect of over 60% in size
Tb PFK inh-2: Inhibitors of T. brucei phosphofructokinase: Hit Validation; purified T. brucei PFK, ADP-Glo luminescence, 45 min; Potency, µM (titrated, usually from 57.5 µM), without a hit: at the highest dose activity change, negative = inhibition, hits mostly inhibitors; hit rate 41% among 1,100; shares compounds with Tb PFK inh-1;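 note: potency is the fitted concentration of half-maximal effect; plate controls were full PFK enzyme control for no effect and no enzyme control for full effect; nearly all actives have a fitted effect of over 60% in size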
An asterisk follows results filed as active; u = inconclusive; x = no result given; [ ] = another dose, or the depositor's remark. Most compounds without a hit are left out; they make up all but 1.1% or so of the library. Unless noted, calls come from the whole dose curve; as a rule, active = well fitted curve in the direction sought with a large enough effect; inconclusive = small, poorly fitted or top-dose-only effect, or another doubt; inactive = no such curve, though single readings can be large; an effect the other way counts as inactive or inconclusive.

SMILES	p53 reactivator	gsp agonist	gsp antagonist	Tb PFK inh-1	RXFP1 ag	RXFP1 antagonist	Tb PFK KinaseGlo	Tb PFK inh-2
CCOC(=O)c1c(/N=C/C2C(=O)NC(=S)NC2=O)sc2c1CCC2	-6%	u	3%	5%	-1%	8	x	x
N=C1SCC(=O)N1c1ncc(Cc2cccc(Cl)c2)s1	-5%	-1%[15.4 µM]	7%	u	-1%	5	24µM*	u
COc1ccc(C(C)=O)cc1CN1CC=C(c2ccccc2)CC1	-2%	2%	7%	3%	3%	3	x	x
CCCCCn1c(=O)c(C(=O)Nc2cccc(C)c2)c(O)c2ccccc21	0%	-2%	6%	-1%	14%	-4	x	x
C[C@]12CC[C@H]3[C@@H](CC[C@]4(O)C[C@@H](O)CC[C@]34C=O)[C@@]1(O)CC[C@@H]2C1=CC(=O)OC1	-10%	x	-3%	-5%	0%	x	x	x
Nc1ccccc1SSc1ccccc1N	u	-13%	-2%	u	7%	-17	8.5µM*	13µM*
Cc1ccc(/C=c2\sc3nc(-c4ccco4)nn3c2=O)o1	4%	-32%	-2%	21µM*	-1%	-12	u	u
O=C(O)c1cc(N2N=C(C(F)(F)F)/C(=C/C=C/c3ccco3)C2=O)ccc1Cl	0%	-18%[15.4 µM]	3%	17µM*	2%	-31	4.8µM*	5.4µM*
CCOC(=O)Cn1c(=N)n(CCOc2ccc(F)cc2)c2ccccc21	-1%	-11%[15.4 µM]	17%	5.4µM*	-1%	-10	3µM*	5.4µM*
COc1cccc(OC)c1-c1nn2c(-c3cc(-c4ccccc4)n[nH]3)nnc2s1	-4%	12%	u	u	8%	x	-22%	u
CC(=O)c1ccc(NC(=S)Nc2ccc(Br)c(Cl)c2)cc1	-2%	-30%	-16%	12µM*	0%	13	30µM*	u
NC(=O)c1ccc(NC(=O)COC(=O)C2(c3ccccc3F)CCCC2)cc1	-5%	-26%	-11%	0%	4%	-1	x	x
COc1ccc(CN2CCN(C(=O)COc3cccc(C)c3)CC2)c(OC)c1	-2%	0%	0%	15%	-1%	x	x	x
CCN1C[C@]2(CO)CC[C@H](OC)[C@@]34C2[C@H](OC)[C@@](O)(C13)[C@@]1(O)C[C@H](OC)[C@H]2C[C@@H]4[C@@H]1[C@H]2OC	4%	39%	8%	0%	-2%	-5	x	x
Cc1cc2c(N)cccc2nn1	-6%	-32%	-23%	7.6µM*	0%	x	6%	-2%
CCCCn1c(O)c(C(C)=Nc2c(C)n(C)n(-c3ccccc3)c2=O)c(=O)[nH]c1=O	4%	u	-13%	2%	0%	1	x	x
CC1=C(C(=O)O)N2C(=O)C(NC(=O)CCCC(=O)O)C2SC1 (stereo not given)	-5%	9%[15.4 µM]	9%	-1%	1%	-12	x	x
O=C(c1cccn(Cc2cccc(Cl)c2)c1=O)N1CCOCC1	-2%	-44%	7%	24µM*	1%	-8	21µM*	24µM*
CN1CCN(C(=O)COc2ccc(S(=O)(=O)Nc3ccc(Cl)cc3)cc2)CC1	x	-75%	x	x	x	-1	x	x
c1ccc(C2CC2)c(OCC2=NCCN2)c1	-2%	x	5%	-9%	-1%	8	x	x
Clc1ccccc1N1CCNCC1	x	x	x	x	x	9	x	x
Cn1c(SCC(=O)O)nnc1-c1ccc(NC(=O)c2ccc(Cl)c(Cl)c2)cc1	4%	8%[15.4 µM]	-14%	u	-1%	-21	24µM*	u
C#C[C@]1(O)CC[C@H]2[C@@H]3CCC4=CC(=O)CCC4=C3C=C[C@@]21CC	x	x	x	x	x	-21	x	x
COc1cc(C)c(NC(=O)C(=S)NCCc2ccccc2)cc1C	1%	-18%	-6%	u	-1%	-12	24µM*	u
Cc1ccc(NC(=O)c2ccc(Cl)c(S(=O)(=O)NCc3ccco3)c2)c(O)c1	3%	-61%	-16%	1%	x	-6	x	x
SMILES	p53 reactivator	gsp agonist	gsp antagonist	Tb PFK inh-1	RXFP1 ag	RXFP1 antagonist	Tb PFK KinaseGlo	Tb PFK inh-2
CCN(CC)C(=O)c1ccc(NC(=O)COc2ccc([N+](=O)[O-])cc2Cl)cc1	-8%	7%	-6%	-4%	0%	-26	x	x
CC1CCC(C(C)C)C(OC(=O)COC(=O)c2ccccc2N)C1 (stereo not given)	u	1%	5%	0%	-4%	-6	x	x
COC(=O)c1ccc2c(c1)C(C)(C)C(/C=C/c1ccccc1O)=[N+]2C	-8%	u	16%	13µM*	-3%	u	-4%	u
COC(=O)C1=C(c2ccc(-c3ccccc3)c(F)c2)C[C@@H]2CC[C@H]1N2C(=O)NCCOc1ccccc1Cl	5%	-13%	-8%	-3%	0%	x	x	x
CC1=CC(=C2C(=O)NC(=O)NC2=O)C=C(C(F)(F)F)N1C(C)C	-1%	-18%	9%	2%	0%	-7	x	x
Oc1ccc(CCNCc2cc3c(cc2Br)OCO3)cc1	x	-4%	x	x	x	9	x	x
O=C1C2CC=C(Cl)CC2C(=O)N1CCCCCCN1C(=O)C2CC=C(Cl)CC2C1=O (stereo not given)	-1%	-3%	4%	u	2%	37	u	u
COc1ccc(CNc2nc(Cl)c(C#N)s2)cc1	9%	-43%	-15%	12µM*	1%	6	7.6µM*	13µM*
NS(=O)(=O)c1cccc(NC(=O)COc2ccc([N+](=O)[O-])cc2)c1	7%	-17%	2%	7.6µM*	-1%	-37	21µM*	13µM*
CCc1ccc(CN2CCCC(C(=O)c3sccc3C)C2)o1 (stereo not given)	2%	-29%	-10%	2%	1%	-7	x	x
O=C(NCCN1CCOCC1)c1ccc(CSc2nc3ccncc3n2Cc2ccc(F)cc2)cc1	0%	-24%	5%	u	4%	-1	u	u
O=C(NCc1cccc(Cl)c1)c1cc(COc2ccc3ncccc3c2)on1	-2%	-3%[15.4 µM]	35µM*	15µM*	-2%	-7	12µM*	13µM*

Screening data: PubChem BioAssay, National Center for Advancing Translational Sciences (NCATS)
